In PubChem BioAssay AID463173 (ICCB-Longwood Screening Facility, Harvard Medical School, 2010):
Among all 52,000 compounds or so, about 4,300 (8.3%) were called active. The entries come from a sample that favours actives as a whole. A number with no mark means an inactive call. No stated cut-off is given here; in the data, active means survival mostly below about 52% (no sharp cut-off); inactive means mostly above about 56%.

Each compound was assayed on DeltatarO mutant (assay: S. aureus survival, RN4220 and DeltatarO strains – OD600, teichoic acid synthesis inhibitors, primary screen (AID 463173)). Conditions: S. aureus RN4220 wild type/DeltatarO growth, OD600, 18 h, hits give low values, screened at 18.75 µg/mL (by protocol).

SMILES	survival
O=C(NCCc1ccccc1)c1ccc2c(c1)CCN2S(=O)(=O)c1ccccc1	38% (active)
CCc1nn(CCCC(=O)NCc2cc(Br)ccc2OC)c(=O)c2cc3occc3n12	46% (active)
COC(=O)Cc1c(C)nc2nc(-c3ccc(C)cc3)[nH]n2c1=O	92%
CC(C)C(=O)Nc1c(C(=O)N2CCN(c3ccccc3F)CC2)oc2ccccc12	58%
Cc1cc(S(=O)(=O)Nc2ccc(O)c(Sc3nc4ccccc4s3)c2)ccc1Cl	-1% (active)
CCCNC(=O)CSc1cn(CC(=O)N2CCCCCC2)c2ccccc12	84%
Cc1cc(Nc2ccc(C)c(Cl)c2)n2nc(Cc3ccccc3)nc2n1	31% (active)
COC1CCCC(C(=O)Nn2c(C3CC3)nc3ccccc3c2=O)C1 (stereo not given)	69%
CCOC(=O)c1c(NC(C)=O)c2c3c(sc2n1Cc1cc(C)ccc1C)CCCC3	98%
CCOc1ccc(CNC(=O)c2cnc3sc(N4CCOCC4)nn3c2=O)cc1	81%
Cc1cc(N)cc(C(=O)O)c1O	104%
COc1cc(Cl)c(C)cc1Nc1nc2ccccc2nc1NS(=O)(=O)c1ccccc1	116%
COc1nc(N2CCCCCC2)nc(N2CCCCCC2)n1	66%
CC(=O)Nc1ccc(NC(=O)C(Cc2ccccc2)N2Cc3ccccc3C2=O)cc1 (stereo not given)	82%
COc1ccccc1NC(=O)c1c(NCc2ccc(OC)c(OC)c2OC)sc2c1CCCC2	93%
Cc1ccc(N2C(=O)c3n[nH]c(C)c3C2c2ccccc2Cl)cc1 (stereo not given)	120%
CCc1ccc(-n2nc(CO)c(C(=O)NCCCCc3ccccc3)n2)cc1	47%
COc1cc(C(=O)Nc2ccc(OCc3cc(=O)n4ccc(C)cc4n3)cc2)cc(OC)c1OC	8% (active)
Nc1nnc(CC(=O)N2CCCC2)s1	99%
CCOc1ccc(NS(=O)(=O)c2ccc(C(=O)N(C)C)s2)cc1	76%
COc1cc(NS(=O)(=O)c2ccc(-c3cc(C)no3)cc2)cc(OC)c1	99%
Cc1ccc(-c2noc(CCC(=O)N(C)c3ccccc3F)n2)cc1	38% (active)
Cc1cc(C)c(NC(=O)Cn2nnc(S(=O)(=O)c3ccc(C)c(C)c3)c2N)c(C)c1	96%
CCC1SC(=S)N(CC(=O)O)C1=O (stereo not given)	100%
Cc1ccc(S(=O)(=O)NCC2CCC(C(=O)NCCc3ccccc3)CC2)cc1 (stereo not given)	81%
